Assay [1] relates to Sporothrix brasiliensis CBS 133006. Nature of the assay: growth inhibition relative to untreated control; higher = more growth inhibition (more antifungal activity), active = 80 or more; extreme values may be limits of the assay. The note with it: 1 µM; 48 h. In short, it runs like this:
(§1)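 Before testing, the reference isolates were kept in brain heart infusion broth with 2% glucose at 36°C for 7 days to give yeast-form cells. These cells, at 1 x 10^5 CFU/ml, received library compounds at a final 1 μM and were held 48 h at 35°C in 5% CO2. Growth was checked by eye under an inverted light microscope and quantified spectrophotometrically in quadruplicate, and the value is percent growth inhibition versus untreated cells.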

The test system of assay [2] is Sporothrix schenckii ATCC 32286. The description is as above. The note with it: 1 µM; 48 h. The essentials: as §1

Unmarked numbers belong to inactive results.

As to `O=C(N[C@H](Cc1ccccc1)C(=O)Nc1ccccc1N1CCOCC1)c1cccs1`, the growth inhibition in assay [1] is 7%; in assay [2] it was 7.25%.
The corresponding values for `C[C@H](C(N)=O)N1CCCC[C@@H]1c1ccc(OCc2cccc(F)c2)cc1` are 0% and 2%.
The corresponding values for `CCC(Sc1nc2ccccc2o1)C(=O)Nc1nccs1` (stereo not given) are 5.75% and 15.5%.
On to `COc1ccc(-c2cnc3ccc(N4CCCC4)nn23)cc1OC`, for which the growth inhibition was 21% in assay [1] and 0% in assay [2].
The corresponding values for `COc1cc(Br)cc2cc(C(=O)Nc3cccc(C(F)(F)F)c3)c(=O)oc12` are 11.5% and 6.75%.
For `CC(C)(C)c1cc(C(=O)N2CCN(c3nccnc3C#N)CC2)n(Cc2ccccc2)n1`, the growth inhibition in assay [1] is 25.8%; in assay [2] it was 15.8%.
As to `CC(C)(C)n1nc(-c2ccccc2)c2c(N)ncnc21`, the growth inhibition in assay [1] was 0%; in assay [2], 9%.
Consider `COc1cc(NC(C)CCCN)c2ncccc2c1` (stereo not given), for which the growth inhibition in assay [1] was 1%; in assay [2], 4.25%.
As to `CC(C)(C)n1nc(Cc2cccc3ccccc23)c2c(N)ncnc21`, the growth inhibition in assay [1] was 11%; in assay [2], 0%.
The corresponding values for `COc1ccc2nc(C)cc(OCC(=O)Nc3ccccc3OC)c2c1` are 6% and 0.75%.

Values taken from the supplement of paper PMC7556523.
